The record followed here is PubChem BioAssay (NCATS).

In experiment [1] the target is Lysosomal acid glucosylceramidase (Homo sapiens) (UniProt P04062). The experiment can be described thus: Glucocerebrosidase-p2 (AID 348; in the data active = potency below about 10 µM; note: potency is the fitted concentration of half-maximal effect). Conditions: purified GBA, blue fluorogenic substrate, 40 min. In a few lines: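 Normal human glucocerebrosidase (0.2 nM) with blue fluorogenic substrate (80 uM final) in citrate/phosphate pH 5.9 with 10mM sodium taurocholate, 0.01% tween-20; 40 min RT, NaOH/glycine stop; fluorescence Ex 365/Em 440; AC50 from a titration from 0.6 nM upwards.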

Experiment [2] can be described thus: AP1 Signaling Pathway (AID 357; active = well fitted curve in either direction with a large enough effect, not every such curve was filed as active; note: % is set by controls: 0 for no effect and ±100 for the full control effect). The conditions noted are these: ME-180 AP-1-bla reporter, EGF-induced, beta-lactamase ratio, 5 h; at 7.69 µM (top of the series) unless noted. The method in brief: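 Cells are seeded overnight, exposed to compound titrations and an EC50 level of EGF for 5 hours at 37 °C, then loaded with CCF4 dye for 2.5 hours. Beta-lactamase activity under the AP-1 element is read as a blue/green ratio.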

The nature of experiment [3]: NFAT Signaling Pathway (AID 444; active = well fitted curve in either direction with a large enough effect, not every such curve was filed as active;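 note: carbachol stimulus at about its EC50 of 1 µM final; % is set by controls: 0 for no effect and ±100 for the full control effect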). Conditions: Jurkat NFAT-bla M1, carbachol, beta-lactamase ratio, 5 h; at 7.69 µM (top of the series) unless noted. The method in brief:
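Read-out: CCF4 FRET ratio (460 nm/530 nm) after 1 h RT dye loading, used for %activity and AC50 from titration series. Cells: Jurkat NFAT-β-lactamase/M1 line, treated with compound plus 1 uM carbachol for 5 h, 37 °C.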

The nature of experiment [4]: Stat Signaling Pathway (AID 446; active = well fitted curve in either direction with a large enough effect, not every such curve was filed as active;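 note: ME-180 cervical cancer cells given 40 pM IL-6 alongside compound; SIE-controlled beta-lactamase reporter measured as 460/530 nm FRET emission ratio; % is set by controls: 0 for no effect and ±100 for the full control effect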). The conditions noted are these: ME-180 (cervical carcinoma) SIE beta-lactamase reporter, IL-6 stimulated, 5 h; at 7.69 µM (top of the series) unless noted. In a few lines: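 Emission at 460 and 530 nm (excitation 405 nm) reports SIE-controlled beta-lactamase in ME-180 cells. Cells received compound with 40 pM IL-6 for 5 hrs at 37 C; data scaled between 300 pM IL-6 and 125 nM JAK-inhibitor controls.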

For experiment [5], the target named is Glucocorticoid receptor (Homo sapiens) (UniProt P04150). The experiment can be described thus: GR-GFP Redistribution (AID 450;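 active = compounds whose dose series gives a full or clear partial fitted curve of increased nuclear translocation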; note: potency is the fitted concentration of half-maximal effect). Conditions: U2OS GR-GFP nuclear translocation, laser cytometry, 2 h.
For experiment [6] the target is unchanged. Nature of the experiment: GR-EFC Redistribution (AID 451; calls by dose curve; note: potency is the fitted concentration of half-maximal effect). The conditions noted are these: CHO-K1 GR-EFC translocation, beta-gal luminescence, 2 h. The method in brief: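 Translocation of GR-ED fusion to nuclear EA restores b-gal, read by luminescence after 1 h room-temperature detection. Engineered CHO-K1 biosensor cells, 1,000/well, exposed 2 h at 37 C to titrations up to 46 uM final.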

Experiment [7] deals with Mitogen-activated protein kinase 10 (Mus musculus) (UniProt Q61831). Nature of the experiment: JNK3 AlphaScreen Assay (AID 530; active = well fitted curve in either direction with a large enough effect, not every such curve was filed as active;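 note: kinase came from lysate of stimulated human HepG2 cells; signal reports phosphorylation of biotinylated GST-cJun 1-79 at Ser73 with 10 µM ATP; % is set by controls: 0 for no effect and ±100 for the full control effect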). The conditions noted are these: JNK3 lysate, c-Jun phosphorylation; series mostly up to 57.1 µM. The method in brief:
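qHTS titrations with 15 min compound pre-incubation before adding ATP (10 uM final). Read-out: AlphaScreen of Ser73-phosphorylated biotin-GST-cJun using HepG2 lysate JNK3 activated by IL-1β and TNFα.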

The target in experiment [8] is 3',5'-cyclic-AMP phosphodiesterase 4B (Homo sapiens) (UniProt Q07343). Nature of the experiment: qHTS Assay for Inhibitors of PDE-IV (AID 607; active = well fitted activation curve with a large enough effect in the main read-out, with a control signal flat, not every such curve was filed as active; note: % of control where 0% means no effect). Conditions: HEK293 ACTOne CNG channel cells, membrane potential fluorescence; series mostly up to 22.9 µM. The method in brief:
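The readout is membrane depolarisation from a cAMP-sensing CNG channel, detected with a potential dye at ex 535/em 590. Cells were HEK293-derived (endogenous PDE-IV) at 1000 cells/well, titrated up to 22.9 uM final.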
Background: qHTS replaces the single test concentration by a dilution series.

The target of experiment [9] is Dual specificity protein kinase CLK4 (Homo sapiens) (UniProt Q9HAZ1). Nature of the experiment: qHTS Assay for Inhibitors of CDC-like Kinase 4 (Kinase-Glo Assay) (AID 1770). Note: nearly all actives have a fitted effect of over 65% in size. Note: potency is the fitted concentration of half-maximal effect. Conditions: recombinant Clk4, Kinase-Glo ATP depletion luminescence; series mostly up to 66.7 µM. The method in brief:
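Readout: Kinase-Glo luminescence from ATP left after a 4.5 h room-temperature reaction of 25 nM Clk4 with 100 uM RS peptide and 1 uM ATP (final). Buffer: 25 mM Tris pH 7.5, 10 mM MgCl2.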

The target is the same in experiment [10]. The experiment can be described thus: qHTS Assay for Inhibitors of CDC-like Kinase 4 (ADP-Glo Assay) (AID 1771). Note: nearly all actives have a fitted effect of over 70% in size. Note: potency is the fitted concentration of half-maximal effect. The conditions noted are these: recombinant CLK4, ADP-Glo luminescence; series mostly up to 80 µM. The method in brief:
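Compounds are pin-transferred onto substrate mix (100 uM RS peptide, 1 uM ATP), then 25 nM Clk4 is added. After 1 hr at room temperature, ADP-Glo reagent runs 45 min, detection reagent 30 min, then luminescence is read.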

The target is the same in experiment [11]. Nature of the experiment: qHTS Assay for Inhibitors of CDC-like Kinase 4 (ADP-FP Assay) (AID 1795). Note: nearly all actives have a fitted effect of over 60% in size. Note: potency is the fitted concentration of half-maximal effect. Conditions: Transcreener ADP fluorescence polarization; series mostly up to 50 µM. The method in brief: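 FP readout: Orange Transcreener ADP2 tracer (4 nM) plus ADP antibody, read after 30 min at room temperature. Kinase step: 6.25 nM Clk4, 100 uM RS peptide, 1 uM ATP, pH 7.5, 1 h.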

Experiment [12] has as its target Ubiquitin carboxyl-terminal hydrolase 1 (Homo sapiens) (UniProt O94782). The experiment can be described thus: Inhibitors of USP1/UAF1: Pilot qHTS (AID 504865).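 Note: rhodamine fluorescence freed from ubiquitin-rhodamine substrate followed over time; top concentration of the series differs between compounds; % is set by controls: 0 for no effect and ±100 for the full control effect; nearly all actives have a fitted effect of over 35% in size.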 The conditions noted are these: purified USP1/UAF1, Ub-rhodamine cleavage fluorescence; series mostly up to 54.9 µM. The method in brief: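 1nM USP1/UAF1 + cpd, 15 min RT; start w/ Ub-Rho 150nM final; kinetic FL 480/540 nm, 6 reads q60 s. Buffer 50mM HEPES pH 7.8, 0.5mM EDTA, 1mM TCEP, 0.01% Tween-20, 0.1 mg/ml BSA.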

Experiment [13] can be described thus: Primary qHTS for small molecule stabilizers of the endoplasmic reticulum resident proteome: Secreted ER Calcium Modulated Protein (SERCaMP) assay (AID 1508630). Note: % is set by controls: 0 for no effect and ±100 for the full control effect. The conditions noted are these: SH-SY5Y GLuc-SERCaMP (Gaussia luciferase released on ER calcium loss) secretion, thapsigargin, luminescence; series mostly up to 38.4 µM. The method in brief:
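The SH-SY5Y reporter protocol was run at 3 concentrations up to 38.3 uM (primary) or 11 concentrations (follow-up): 16 h compound, 100 nM thapsigargin for 4 h, then extracellular luciferase luminescence.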

For experiment [14], the target named is Cytochrome P450 1A2 (Homo sapiens) (UniProt P05177). Nature of the experiment: p450-cyp1a2 (AID 410; calls by dose curve; note: potency is the fitted concentration of half-maximal effect). The conditions noted are these: recombinant CYP1A2, luciferin-ME demethylation, luminescence; series mostly up to 57 µM. The method in brief: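 O-Demethylation of luciferin 6' methyl ether by human CYP1A2 is monitored as luciferase luminescence. Substrate sits at Km (100uM); enzyme is 20nM. Values are scaled to 57 uM furafylline as maximal inhibition.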

The target of experiment [15] is Cytochrome P450 3A4 (Homo sapiens) (UniProt P08684). Nature of the experiment: qHTS Assay for Activators of Cytochrome P450 3A4 (AID 885). Note: nearly all actives have a fitted effect of over 65% in size. Conditions: recombinant CYP3A4, Luciferin-PPXE luminescence, 60 min; series mostly up to 57.1 µM. In a few lines:
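Activators are scored by enhanced luminescence from CYP3A4 conversion of luciferin-PPXE (25uM, equal to KM) to luciferin, after 60 min at RT with an NADPH-regenerating system.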

Values without a mark were called inactive. Results filed as inconclusive are left out. Activity calls are given as the source filed them. Unless noted, calls come from the whole dose curve; as a rule, active = well fitted curve in the direction sought with a large enough effect; inconclusive = small, poorly fitted or top-dose-only effect, or another doubt; inactive = no such curve, though single readings can be large; an effect the other way counts as inactive or inconclusive.

Chain of Lysosomal acid glucosylceramidase (Homo sapiens) (P04062 whole entry, looked up): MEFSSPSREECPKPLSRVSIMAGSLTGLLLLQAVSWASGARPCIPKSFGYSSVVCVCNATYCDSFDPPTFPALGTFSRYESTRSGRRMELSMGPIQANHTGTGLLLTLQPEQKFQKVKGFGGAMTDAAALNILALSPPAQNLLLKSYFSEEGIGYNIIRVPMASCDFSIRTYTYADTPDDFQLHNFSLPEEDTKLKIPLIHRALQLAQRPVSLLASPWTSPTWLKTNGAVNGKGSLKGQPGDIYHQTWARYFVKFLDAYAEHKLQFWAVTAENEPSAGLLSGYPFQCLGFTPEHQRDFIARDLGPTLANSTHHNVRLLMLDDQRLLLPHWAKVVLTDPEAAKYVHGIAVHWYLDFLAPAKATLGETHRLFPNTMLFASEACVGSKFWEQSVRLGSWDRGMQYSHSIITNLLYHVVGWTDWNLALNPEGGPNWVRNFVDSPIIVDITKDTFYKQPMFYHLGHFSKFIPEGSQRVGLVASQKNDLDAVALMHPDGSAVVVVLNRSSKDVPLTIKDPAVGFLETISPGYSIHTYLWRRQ
Chain of Ubiquitin carboxyl-terminal hydrolase 1 (Homo sapiens) (O94782 whole entry, looked up): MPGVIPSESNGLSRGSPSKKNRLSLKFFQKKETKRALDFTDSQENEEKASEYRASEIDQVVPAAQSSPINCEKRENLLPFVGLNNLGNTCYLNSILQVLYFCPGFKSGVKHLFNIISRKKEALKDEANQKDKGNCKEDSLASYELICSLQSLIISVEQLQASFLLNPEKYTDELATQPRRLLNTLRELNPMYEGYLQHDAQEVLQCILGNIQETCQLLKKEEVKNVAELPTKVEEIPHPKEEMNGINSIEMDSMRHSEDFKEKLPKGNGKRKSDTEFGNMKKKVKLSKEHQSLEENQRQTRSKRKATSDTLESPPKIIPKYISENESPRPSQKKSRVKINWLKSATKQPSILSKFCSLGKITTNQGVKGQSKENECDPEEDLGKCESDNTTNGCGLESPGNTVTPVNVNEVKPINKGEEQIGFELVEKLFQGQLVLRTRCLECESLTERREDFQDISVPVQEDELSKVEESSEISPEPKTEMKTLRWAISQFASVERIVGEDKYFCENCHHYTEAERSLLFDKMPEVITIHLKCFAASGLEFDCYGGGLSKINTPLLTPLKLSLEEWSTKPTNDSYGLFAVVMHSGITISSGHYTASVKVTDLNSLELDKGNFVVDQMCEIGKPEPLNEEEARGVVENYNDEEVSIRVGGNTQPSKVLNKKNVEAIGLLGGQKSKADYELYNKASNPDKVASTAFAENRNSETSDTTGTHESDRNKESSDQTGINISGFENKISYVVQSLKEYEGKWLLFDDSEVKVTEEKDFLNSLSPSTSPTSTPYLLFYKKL
Chain of Dual specificity protein kinase CLK4 (Homo sapiens) (Q9HAZ1 whole entry, looked up): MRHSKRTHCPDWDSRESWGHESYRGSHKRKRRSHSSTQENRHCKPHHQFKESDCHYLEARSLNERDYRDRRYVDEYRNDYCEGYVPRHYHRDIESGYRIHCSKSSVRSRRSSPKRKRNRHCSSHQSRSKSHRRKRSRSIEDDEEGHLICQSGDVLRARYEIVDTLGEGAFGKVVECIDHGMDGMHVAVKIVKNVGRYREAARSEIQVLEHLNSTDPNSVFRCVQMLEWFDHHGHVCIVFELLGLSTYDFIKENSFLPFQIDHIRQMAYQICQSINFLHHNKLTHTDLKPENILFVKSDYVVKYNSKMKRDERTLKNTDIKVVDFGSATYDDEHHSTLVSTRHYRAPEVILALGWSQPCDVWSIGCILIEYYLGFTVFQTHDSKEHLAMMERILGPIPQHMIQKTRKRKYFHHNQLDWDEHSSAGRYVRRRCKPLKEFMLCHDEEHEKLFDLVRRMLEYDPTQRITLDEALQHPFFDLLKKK
Chain of 3',5'-cyclic-AMP phosphodiesterase 4B (Homo sapiens) (Q07343 whole entry, looked up): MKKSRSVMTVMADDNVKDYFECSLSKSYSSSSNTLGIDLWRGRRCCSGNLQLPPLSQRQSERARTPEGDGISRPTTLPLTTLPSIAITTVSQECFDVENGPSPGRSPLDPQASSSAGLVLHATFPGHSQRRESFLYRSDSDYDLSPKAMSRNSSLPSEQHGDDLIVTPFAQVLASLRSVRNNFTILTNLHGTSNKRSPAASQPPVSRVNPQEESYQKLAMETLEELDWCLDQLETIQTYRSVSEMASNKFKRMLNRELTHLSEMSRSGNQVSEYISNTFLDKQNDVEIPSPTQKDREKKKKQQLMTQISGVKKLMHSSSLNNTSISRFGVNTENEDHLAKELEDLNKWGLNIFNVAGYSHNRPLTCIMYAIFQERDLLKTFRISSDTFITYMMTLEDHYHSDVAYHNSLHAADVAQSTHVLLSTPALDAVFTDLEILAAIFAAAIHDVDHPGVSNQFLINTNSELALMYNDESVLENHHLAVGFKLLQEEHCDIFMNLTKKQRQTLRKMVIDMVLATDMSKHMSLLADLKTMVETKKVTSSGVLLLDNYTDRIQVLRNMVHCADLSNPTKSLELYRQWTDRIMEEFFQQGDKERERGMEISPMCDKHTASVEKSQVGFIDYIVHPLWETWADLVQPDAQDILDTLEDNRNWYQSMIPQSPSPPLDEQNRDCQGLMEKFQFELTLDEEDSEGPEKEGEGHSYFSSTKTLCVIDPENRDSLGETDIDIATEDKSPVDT
Chain of Glucocorticoid receptor (Homo sapiens) (P04150 whole entry, looked up, the tested form may be a part): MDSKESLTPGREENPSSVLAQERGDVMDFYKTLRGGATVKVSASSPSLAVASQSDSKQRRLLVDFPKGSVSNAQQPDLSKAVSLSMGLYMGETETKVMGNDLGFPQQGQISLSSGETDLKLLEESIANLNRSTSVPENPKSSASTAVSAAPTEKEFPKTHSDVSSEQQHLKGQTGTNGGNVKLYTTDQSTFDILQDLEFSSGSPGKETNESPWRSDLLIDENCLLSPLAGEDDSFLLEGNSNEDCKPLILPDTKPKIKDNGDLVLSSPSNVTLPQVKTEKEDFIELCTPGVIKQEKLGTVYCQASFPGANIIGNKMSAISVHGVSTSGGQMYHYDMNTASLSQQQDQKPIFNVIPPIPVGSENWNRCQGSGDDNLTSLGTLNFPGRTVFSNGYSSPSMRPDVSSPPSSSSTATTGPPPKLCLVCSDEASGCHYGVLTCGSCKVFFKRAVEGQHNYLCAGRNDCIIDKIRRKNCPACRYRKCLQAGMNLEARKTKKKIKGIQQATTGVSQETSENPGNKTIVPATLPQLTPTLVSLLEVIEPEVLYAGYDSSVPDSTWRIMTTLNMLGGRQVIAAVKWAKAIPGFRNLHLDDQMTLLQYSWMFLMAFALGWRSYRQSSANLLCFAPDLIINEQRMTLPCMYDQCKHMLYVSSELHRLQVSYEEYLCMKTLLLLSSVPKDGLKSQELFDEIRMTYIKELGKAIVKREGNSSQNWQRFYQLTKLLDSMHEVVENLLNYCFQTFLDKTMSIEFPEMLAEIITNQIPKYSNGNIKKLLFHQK
Chain of Cytochrome P450 3A4 (Homo sapiens) (P08684 whole entry, looked up): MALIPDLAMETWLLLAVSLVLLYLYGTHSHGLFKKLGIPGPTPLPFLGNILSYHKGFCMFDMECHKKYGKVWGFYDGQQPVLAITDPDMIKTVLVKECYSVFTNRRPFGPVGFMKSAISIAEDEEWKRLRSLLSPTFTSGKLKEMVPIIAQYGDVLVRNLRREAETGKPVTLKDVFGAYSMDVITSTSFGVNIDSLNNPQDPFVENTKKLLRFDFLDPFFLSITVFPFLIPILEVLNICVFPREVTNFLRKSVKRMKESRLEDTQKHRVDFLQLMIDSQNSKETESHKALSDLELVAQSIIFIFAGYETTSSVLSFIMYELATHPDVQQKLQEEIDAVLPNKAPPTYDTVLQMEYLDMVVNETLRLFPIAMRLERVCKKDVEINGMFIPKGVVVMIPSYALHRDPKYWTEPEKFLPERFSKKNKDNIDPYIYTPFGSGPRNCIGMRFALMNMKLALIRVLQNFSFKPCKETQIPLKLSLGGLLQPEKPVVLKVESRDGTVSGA
Chain of Cytochrome P450 1A2 (Homo sapiens) (P05177 whole entry, looked up): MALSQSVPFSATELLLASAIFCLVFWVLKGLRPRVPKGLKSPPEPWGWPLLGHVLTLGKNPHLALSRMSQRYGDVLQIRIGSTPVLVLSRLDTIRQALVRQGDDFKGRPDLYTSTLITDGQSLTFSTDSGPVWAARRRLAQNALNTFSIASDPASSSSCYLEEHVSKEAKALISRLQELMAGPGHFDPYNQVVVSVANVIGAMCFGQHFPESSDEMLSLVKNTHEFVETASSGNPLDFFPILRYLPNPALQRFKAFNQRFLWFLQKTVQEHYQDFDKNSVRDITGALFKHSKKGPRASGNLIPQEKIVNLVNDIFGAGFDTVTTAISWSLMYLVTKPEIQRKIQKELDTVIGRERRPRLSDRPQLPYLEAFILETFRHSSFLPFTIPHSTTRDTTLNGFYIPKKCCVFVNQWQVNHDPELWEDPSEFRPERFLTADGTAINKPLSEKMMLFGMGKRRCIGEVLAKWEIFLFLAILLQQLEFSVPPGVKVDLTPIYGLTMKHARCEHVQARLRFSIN

For `COCCn1c(=O)c(C)nc2cnc(N3CCOCC3)nc21`, the Potency in [1] is above 11.4 µM; in experiment [5] it was above 9.22 µM; in experiment [6], above 46 µM. Besides, the activity change, negative = inhibition in experiment [2] is -1.95%; in [3], -1.73%. Moreover, the activity, negative = inhibition in experiment [4] is -12.9%. The Potency entry in [7], in experiment [8], in experiment [9], in experiment [10], in experiment [11] and in [12] was “inactive” each time. Further, the outcome in [13] was inactive.
In the case of `Cc1noc(C)c1-c1ccc2ncnc(NCCN3CCOCC3)c2c1`, the Potency was above 11.4 µM in experiment [1]; 15.8 µM (active) in [14]; above 46 µM in [5]; above 46 µM in [6]; 8.91 µM (active) in [9]; 6.31 µM (active) in experiment [10]. For the same compound, the Potency in experiment [11] is 8.91 µM (active). Besides, in experiment [2], the activity change, negative = inhibition was 1.93%. Moreover, the activity, negative = inhibition in experiment [4] was -22.6%. Further, the Potency result in [7], in experiment [8], in experiment [15] and in experiment [12] was “inactive” each time. The outcome in [13] was inactive.
Take `COc1cccc(Cn2c(=O)c(-c3ccc(Cl)cc3)nc3cncnc32)c1`: the Potency in [1] is above 11.4 µM; in experiment [5], above 9.22 µM; in [6], above 46 µM. In addition, the activity change, negative = inhibition in [2] is -9.78%; in [3], -4.86%. Besides, in [4], the activity, negative = inhibition is -0.792%. Also, the Potency result in [7], in [9], in experiment [10], in experiment [11] and in experiment [12] was “inactive” each time. Moreover, the outcome in experiment [13] was inactive.
`Cc1ccccc1-c1cc(N2CCNCC2)ncn1`: the Potency in experiment [1] was above 11.4 µM; in experiment [5], above 46 µM; in experiment [6], above 46 µM. For the same compound, the activity change, negative = inhibition is 8.27% in experiment [2] and 15.7% in experiment [3]. The activity, negative = inhibition in experiment [4] is 8.55%. Further, the Potency entry in [7], in experiment [8], in [9], in experiment [10], in [11] and in experiment [12] was “inactive” throughout. The result in [13] was inactive.
As for `COc1ncc2nc(C)c(=O)n(Cc3ccc(F)cc3)c2n1`, the figures for the Potency in experiment [1], in experiment [5] and in [6] were above 11.4 µM, above 9.22 µM and above 46 µM, respectively. Also, the activity change, negative = inhibition in experiment [2] was -12.3%; in [3], -2.65%. Also, the activity, negative = inhibition in experiment [4] was -17.5%. Besides, the Potency entry in [7], in [8], in experiment [9], in experiment [10], in [11] and in experiment [12] was “inactive” throughout. In experiment [13], the outcome was inactive.
As to `c1cncc(-c2nc(-n3ccnc3)c3ccccc3n2)c1`, the Potency in experiment [1] was above 11.4 µM; in experiment [5], above 46 µM; in experiment [6], above 46 µM; in experiment [9], 11.2 µM (active); in [10], 11.2 µM (active); in experiment [11], 12.6 µM (active). In addition, the figures for the activity change, negative = inhibition in experiment [2] and in experiment [3] were 14.5% and 8.3%, respectively. Further, the activity, negative = inhibition in experiment [4] was -3.82%. The Potency entry in [7], in experiment [8] and in [12] was “inactive” throughout. In addition, the outcome in [13] was inactive.
Turning to `COc1ncc2nc(-c3cn(C)c4ccccc34)c(=O)n(C[C@H]3CCCO3)c2n1`, the Potency in experiment [1] was above 11.4 µM; in experiment [5], above 9.22 µM; in [6] it was above 46 µM. Also, the activity change, negative = inhibition in experiment [2] is -6.51%; in experiment [3], 3.98%. The activity, negative = inhibition in [4] is -5.17%. In addition, the Potency result in experiment [7], in [9], in experiment [10], in experiment [11] and in [12] was “inactive” throughout. Besides, the outcome in experiment [13] was inactive.
